For eight compounds, Percent Effect results are on record in ChEMBL document CHEMBL3988442, “University of Dundee, Small-Polar-MMV Screening Library” (2021).

Holding throughout (parameters): scale not given: direction of the effect not stated beside the values
The target in experiment [1] is Protein translocase subunit SecA (Escherichia coli (strain K12)) (UniProt P10408). The experiment can be described thus: Assay to Identify E. coli SecA ATPase Inhibitors. Format: functional. To be noted: 30 µM.
Experiment [2] has as its target T1, Ubiquitin-activating enzyme e1, putative (Leishmania donovani (strain BPK282A1)) (UniProt E9BSI1).
T1 sequence (whole entry): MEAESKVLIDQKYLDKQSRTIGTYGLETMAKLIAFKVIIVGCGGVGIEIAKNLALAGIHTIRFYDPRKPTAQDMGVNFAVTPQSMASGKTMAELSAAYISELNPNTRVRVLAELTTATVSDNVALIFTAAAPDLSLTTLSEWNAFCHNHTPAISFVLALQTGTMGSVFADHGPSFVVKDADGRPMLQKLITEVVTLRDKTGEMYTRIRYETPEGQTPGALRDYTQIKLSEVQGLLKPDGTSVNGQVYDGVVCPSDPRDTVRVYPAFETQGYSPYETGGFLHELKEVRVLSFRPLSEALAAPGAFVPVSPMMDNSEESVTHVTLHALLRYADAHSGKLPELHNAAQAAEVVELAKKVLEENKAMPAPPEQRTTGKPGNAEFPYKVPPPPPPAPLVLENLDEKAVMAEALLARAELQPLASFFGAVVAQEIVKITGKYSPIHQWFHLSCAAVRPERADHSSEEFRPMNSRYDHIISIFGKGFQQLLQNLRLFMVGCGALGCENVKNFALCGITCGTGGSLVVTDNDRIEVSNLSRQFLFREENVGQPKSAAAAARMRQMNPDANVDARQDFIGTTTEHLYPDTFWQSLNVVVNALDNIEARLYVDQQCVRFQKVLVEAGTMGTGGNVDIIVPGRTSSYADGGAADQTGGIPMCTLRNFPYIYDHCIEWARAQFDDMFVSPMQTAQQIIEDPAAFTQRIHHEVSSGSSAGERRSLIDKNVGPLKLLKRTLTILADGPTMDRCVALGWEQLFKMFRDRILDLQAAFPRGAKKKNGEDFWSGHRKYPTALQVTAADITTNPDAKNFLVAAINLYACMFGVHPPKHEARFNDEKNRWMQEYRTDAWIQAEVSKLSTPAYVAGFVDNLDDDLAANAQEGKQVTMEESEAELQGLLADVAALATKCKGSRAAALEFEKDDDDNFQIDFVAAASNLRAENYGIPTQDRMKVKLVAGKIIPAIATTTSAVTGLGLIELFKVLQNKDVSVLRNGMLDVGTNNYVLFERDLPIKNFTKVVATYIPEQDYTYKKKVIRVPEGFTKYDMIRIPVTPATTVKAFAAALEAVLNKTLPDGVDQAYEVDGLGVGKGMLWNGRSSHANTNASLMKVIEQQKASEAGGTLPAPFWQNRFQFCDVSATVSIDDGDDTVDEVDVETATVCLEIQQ
Briefly: Leishmania donovani Ubiquitin Activating Enzyme (LdE1). The experiment is classed as functional. To be noted: 30 µM.

For experiment [3], the target named is AMP-activated protein kinase, AMPK (Homo sapiens) (UniProt P54646+O43741+P54619+Q9UGJ0+Q9Y478+Q13131+Q9UGI9). The experiment can be described thus: AMP-dependent Kinase enzyme assay. An in vitro enzyme assay that detects ADP turnover that is directly proportional to AMPK activity. This uses naive AMPK that is activated during the assay with MK-8722. The following applies: 30 µM. The experiment is classed as functional.

Experiment [4] deals with Sialic acid-binding Ig-like lectin 9 (Homo sapiens) (UniProt Q9Y336). The experiment can be described thus: Hs-Siglec9 ALPHAscreen SOP 20170721. The following applies: 10 µM. (Alpha assays give light when donor and acceptor beads are brought close together.)
The test system of another experiment is Trypanosoma cruzi. The experiment can be described thus: Trypanosoma cruzi phosphomannomutase and mannose-1-phosphate guanylyltransferase assay. Format: functional. To be noted: 10 µM.
Experiment [5] has as its target T2, Arginase-2, mitochondrial (Homo sapiens) (UniProt P78540).
T2 sequence (whole entry): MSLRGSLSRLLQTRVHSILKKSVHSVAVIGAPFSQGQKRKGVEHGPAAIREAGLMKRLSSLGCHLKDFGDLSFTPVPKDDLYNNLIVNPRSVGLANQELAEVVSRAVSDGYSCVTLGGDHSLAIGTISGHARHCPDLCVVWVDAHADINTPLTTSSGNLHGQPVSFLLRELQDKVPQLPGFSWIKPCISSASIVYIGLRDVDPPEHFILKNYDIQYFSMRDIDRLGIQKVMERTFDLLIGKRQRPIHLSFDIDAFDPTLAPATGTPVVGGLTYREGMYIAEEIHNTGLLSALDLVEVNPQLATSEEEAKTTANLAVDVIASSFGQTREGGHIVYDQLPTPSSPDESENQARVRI
The experiment can be described thus: in vitro enzyme assay to detect the production of urea directly proportional to the activity of Arginase II. Further: in the data most compounds retested in dose-response had high values. Format: functional. To be noted: 33.3 µM.

Experiment [6] concerns the target T3, Proteasome subunit beta (Trypanosoma cruzi) (UniProt O96673).
T3 sequence (whole entry): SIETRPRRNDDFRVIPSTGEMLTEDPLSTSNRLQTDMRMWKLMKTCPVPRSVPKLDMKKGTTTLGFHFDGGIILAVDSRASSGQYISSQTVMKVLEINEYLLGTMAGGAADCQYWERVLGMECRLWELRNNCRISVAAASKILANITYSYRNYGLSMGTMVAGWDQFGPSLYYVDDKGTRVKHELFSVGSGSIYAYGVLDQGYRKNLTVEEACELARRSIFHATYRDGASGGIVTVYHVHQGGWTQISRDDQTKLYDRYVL
The experiment can be described thus: Trypanosoma cruzi proteasome chymotrypsin-like activity (TcProtChymo) assay. Further: in the data most compounds retested in dose-response had high values. The experiment is classed as functional. To be noted: 9.37 µM.

For a further experiment, the species on record is Homo sapiens. Briefly: To identify inhibition of the IFN signalling (Jak-Stat) pathway via expression of an eGFP reporter gene under the control of an IFN-stimulated response element (ISRE) containing MxA promoter. The following applies: 30 µM. The experiment is classed as functional. For orientation: A reporter such as luciferase makes a cellular process visible.

Experiment [7] deals with T4, Tyrosyl-tRNA synthetase, putative (Trypanosoma cruzi (strain CL Brener)) (UniProt Q4DSP6).
T4 sequence (whole entry): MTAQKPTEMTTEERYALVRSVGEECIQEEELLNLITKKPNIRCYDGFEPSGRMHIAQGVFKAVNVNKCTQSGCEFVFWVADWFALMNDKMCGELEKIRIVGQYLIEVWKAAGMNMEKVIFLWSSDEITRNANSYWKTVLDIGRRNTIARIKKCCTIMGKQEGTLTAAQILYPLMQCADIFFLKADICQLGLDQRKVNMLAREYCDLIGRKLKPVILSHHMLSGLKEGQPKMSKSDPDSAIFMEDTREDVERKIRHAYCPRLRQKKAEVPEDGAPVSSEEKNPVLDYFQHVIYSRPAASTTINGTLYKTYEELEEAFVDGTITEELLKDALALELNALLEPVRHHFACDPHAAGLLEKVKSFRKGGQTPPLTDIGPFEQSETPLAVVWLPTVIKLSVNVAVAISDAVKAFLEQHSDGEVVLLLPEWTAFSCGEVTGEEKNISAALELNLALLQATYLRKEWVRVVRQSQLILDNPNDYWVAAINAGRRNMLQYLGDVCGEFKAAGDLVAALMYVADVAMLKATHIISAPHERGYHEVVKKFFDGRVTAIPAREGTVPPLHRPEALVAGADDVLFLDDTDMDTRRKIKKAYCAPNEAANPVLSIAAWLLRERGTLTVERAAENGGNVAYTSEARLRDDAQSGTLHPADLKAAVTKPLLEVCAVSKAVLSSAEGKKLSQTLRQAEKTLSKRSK
Briefly: Trypanosoma cruzi tyrosyl tRNA synthetase (TcYRS) _High Tyrosine SOP. Further: in the data most compounds retested in dose-response had high values. Format: functional. The following applies: 30 µM.

For experiment [8], the target named is T4, Tyrosyl-tRNA synthetase, putative (Trypanosoma cruzi (strain CL Brener)). The experiment can be described thus: Trypanosoma cruzi tyrosyl tRNA synthetase (TcYRS) SOP. The experiment is classed as functional. To be noted: 30 µM.
Experiment [9] concerns the target Chromo domain-containing protein 1 (Saccharomyces cerevisiae (strain ATCC 204508 / S288c) (Baker's yeast)) (UniProt P32657). Briefly: ScCHD-1 Enzyme Inhibition Assay. Further: in the data most compounds retested in dose-response had high values. Format: functional. To be noted: 30 µM.

SMILES strings stand for the structures. For some of these results: Results with a measured potency or affinity are listed apart.

Chromo domain-containing protein 1 (Saccharomyces cerevisiae (strain ATCC 204508 / S288c) (Baker's yeast)), sequence (P32657 whole entry, the tested form may be a part): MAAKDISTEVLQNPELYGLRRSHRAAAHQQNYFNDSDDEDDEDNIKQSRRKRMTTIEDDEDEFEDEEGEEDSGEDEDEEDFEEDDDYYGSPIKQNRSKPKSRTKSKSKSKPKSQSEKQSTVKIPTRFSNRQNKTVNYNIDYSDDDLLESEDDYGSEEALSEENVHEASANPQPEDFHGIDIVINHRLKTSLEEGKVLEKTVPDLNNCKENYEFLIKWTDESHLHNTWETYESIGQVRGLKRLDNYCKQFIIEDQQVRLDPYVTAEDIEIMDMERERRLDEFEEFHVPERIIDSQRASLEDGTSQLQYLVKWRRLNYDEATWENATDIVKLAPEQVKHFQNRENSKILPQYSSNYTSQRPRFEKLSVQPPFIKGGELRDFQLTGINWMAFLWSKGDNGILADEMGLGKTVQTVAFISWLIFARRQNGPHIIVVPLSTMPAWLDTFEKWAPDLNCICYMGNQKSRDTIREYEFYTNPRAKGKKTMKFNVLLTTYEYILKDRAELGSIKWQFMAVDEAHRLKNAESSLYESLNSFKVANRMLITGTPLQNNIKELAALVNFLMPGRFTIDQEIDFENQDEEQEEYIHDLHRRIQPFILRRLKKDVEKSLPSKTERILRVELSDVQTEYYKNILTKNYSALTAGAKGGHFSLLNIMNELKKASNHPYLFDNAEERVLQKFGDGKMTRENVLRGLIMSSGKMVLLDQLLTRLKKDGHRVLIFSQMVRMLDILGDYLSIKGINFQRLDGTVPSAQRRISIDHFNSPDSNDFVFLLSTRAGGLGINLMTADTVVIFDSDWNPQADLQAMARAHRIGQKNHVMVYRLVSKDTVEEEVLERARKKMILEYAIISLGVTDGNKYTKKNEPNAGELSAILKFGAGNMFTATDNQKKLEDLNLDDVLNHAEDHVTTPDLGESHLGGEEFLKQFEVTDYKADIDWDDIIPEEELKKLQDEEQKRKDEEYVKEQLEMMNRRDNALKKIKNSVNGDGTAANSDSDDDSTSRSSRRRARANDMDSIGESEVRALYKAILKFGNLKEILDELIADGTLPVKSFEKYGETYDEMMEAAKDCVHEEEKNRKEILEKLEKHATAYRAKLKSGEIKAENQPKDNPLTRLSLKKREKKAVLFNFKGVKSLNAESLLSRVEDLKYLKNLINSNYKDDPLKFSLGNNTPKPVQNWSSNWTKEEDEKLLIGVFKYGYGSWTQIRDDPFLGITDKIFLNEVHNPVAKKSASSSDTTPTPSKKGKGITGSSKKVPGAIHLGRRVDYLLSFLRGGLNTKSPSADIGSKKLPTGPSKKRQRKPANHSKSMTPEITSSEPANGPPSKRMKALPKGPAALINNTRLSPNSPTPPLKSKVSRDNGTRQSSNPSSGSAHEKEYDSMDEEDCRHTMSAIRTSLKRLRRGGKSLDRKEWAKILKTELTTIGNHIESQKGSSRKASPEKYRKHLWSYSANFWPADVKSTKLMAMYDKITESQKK
Protein translocase subunit SecA (Escherichia coli (strain K12)), sequence (P10408 whole entry): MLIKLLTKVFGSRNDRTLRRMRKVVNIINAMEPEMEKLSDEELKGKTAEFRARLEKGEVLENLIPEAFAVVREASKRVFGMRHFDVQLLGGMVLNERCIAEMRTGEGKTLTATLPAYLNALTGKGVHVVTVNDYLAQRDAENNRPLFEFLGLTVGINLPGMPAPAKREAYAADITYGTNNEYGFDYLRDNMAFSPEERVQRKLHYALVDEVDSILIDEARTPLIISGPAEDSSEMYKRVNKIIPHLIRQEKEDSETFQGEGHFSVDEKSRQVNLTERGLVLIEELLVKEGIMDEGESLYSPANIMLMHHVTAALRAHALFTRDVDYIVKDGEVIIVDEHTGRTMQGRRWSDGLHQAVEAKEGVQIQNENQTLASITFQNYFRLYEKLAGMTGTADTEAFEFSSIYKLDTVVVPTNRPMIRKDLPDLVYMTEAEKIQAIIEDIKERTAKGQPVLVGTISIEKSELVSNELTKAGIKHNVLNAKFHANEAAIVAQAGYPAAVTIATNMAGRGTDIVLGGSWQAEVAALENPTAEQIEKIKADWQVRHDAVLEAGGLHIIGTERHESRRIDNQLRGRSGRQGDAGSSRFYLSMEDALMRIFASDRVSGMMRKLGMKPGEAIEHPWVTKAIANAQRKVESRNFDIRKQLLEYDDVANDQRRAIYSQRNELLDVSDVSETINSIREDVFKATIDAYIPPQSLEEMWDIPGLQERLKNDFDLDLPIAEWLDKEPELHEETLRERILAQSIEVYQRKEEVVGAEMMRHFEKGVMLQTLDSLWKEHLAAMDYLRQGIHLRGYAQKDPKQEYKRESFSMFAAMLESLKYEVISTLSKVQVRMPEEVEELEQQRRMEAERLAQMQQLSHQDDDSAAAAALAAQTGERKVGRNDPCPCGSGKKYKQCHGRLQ
Sialic acid-binding Ig-like lectin 9 (Homo sapiens), sequence (Q9Y336 whole entry): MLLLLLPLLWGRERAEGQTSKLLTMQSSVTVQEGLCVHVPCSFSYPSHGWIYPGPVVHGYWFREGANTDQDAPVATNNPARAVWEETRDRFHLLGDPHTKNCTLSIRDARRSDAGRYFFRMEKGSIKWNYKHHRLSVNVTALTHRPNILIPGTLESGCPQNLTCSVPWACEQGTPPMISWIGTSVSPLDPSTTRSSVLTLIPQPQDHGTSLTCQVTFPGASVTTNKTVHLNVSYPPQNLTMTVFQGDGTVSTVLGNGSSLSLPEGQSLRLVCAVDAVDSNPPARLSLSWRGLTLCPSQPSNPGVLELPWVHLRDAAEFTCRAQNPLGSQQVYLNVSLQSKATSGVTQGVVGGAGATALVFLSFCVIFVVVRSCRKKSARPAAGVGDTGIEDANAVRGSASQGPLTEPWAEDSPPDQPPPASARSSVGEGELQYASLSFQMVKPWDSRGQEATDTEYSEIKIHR

As to `CC(C)n1ccc(-c2cc(C(=O)N3CCCC3)c3ccccn23)n1`, the Percent Effect in experiment [1] was 2.31%; in experiment [2] it was 13.5%; in experiment [3], 128%; in experiment [4], -12.1%; with Trypanosoma cruzi, -4.79%; in [5], 0.319%. The Percent Effect in [6] was 3.69%; in the experiment filed under Homo sapiens it was 65.6%; in experiment [7], -1.08%; in experiment [8] it was -2.56%; in [9], -12%.
For the compound `O=C(Cc1csc(-c2ccco2)n1)N1CCN(c2cnccn2)CC1`, the Percent Effect was -3.21% in experiment [1]; 13.9% in [2]; -1.6% in experiment [3]; 4.73% in experiment [4]; 0.718% in the experiment on Trypanosoma cruzi; -1.94% in experiment [5]. The Percent Effect in experiment [6] was 17.5%; in the experiment filed under Homo sapiens, 13.5%; in [7], 11.5%; in [8] it was 22.8%; in experiment [9] it was -30.1%.
For the compound `Cc1cnn(CC2CCCN2Cc2cc(=O)n3cccc(C)c3n2)c1` (stereo not drawn), the Percent Effect was -6.14% in experiment [1]; 8.11% in experiment [2]; -3.73% in experiment [3]; 28.3% in experiment [4]; 6.75% in the experiment with Trypanosoma cruzi; 35.5% in experiment [5]. For the same compound, the Percent Effect in experiment [6] was 17.8%; in the experiment filed under Homo sapiens, -6.92%; in [7], 14%; in experiment [8], 25.9%; in experiment [9], -5.16%.
For the compound `Cc1nn(C)c2c(N3CCN(C(=O)c4ccccc4)CC3)ncnc12`, the Percent Effect in [1] was 1.93%; in [2] it was 9.33%; in experiment [3] it was 2.69%; in experiment [4] it was -1.85%; in the experiment with Trypanosoma cruzi it was -6.68%; in [5], -10.4%. Besides, the Percent Effect in experiment [6] is 12%; in the experiment filed under Homo sapiens, 12.3%; in experiment [7], 8.47%; in experiment [8] it was 12.8%; in [9], -10.3%.
With `c1cnn(CC2CN(c3ncnc4ccsc34)CCO2)c1` (stereo not drawn), the Percent Effect in experiment [1] is -5.02%; in experiment [2] it was 2.7%; in experiment [3], 14.2%; in experiment [4], -3.02%; in the experiment with Trypanosoma cruzi, -4.69%; in [5], 0.833%. Further, the Percent Effect in experiment [6] worked out at 19.5%; in the experiment listed under Homo sapiens, 69.8%; in experiment [7], 4.95%; in [8], 11%; in experiment [9], 0.323%.
Regarding `CN(Cc1ccc(Cl)s1)C(=O)NCc1nnc2n1CCC2`, the Percent Effect in experiment [1] was -2.21%; in [2], 21.1%; in experiment [3], 2.58%; in experiment [4] it was -10.7%; in the experiment on Trypanosoma cruzi, 4.2%; in [5], -3.96%. Also, the Percent Effect in [6] is 7.87%; in the experiment listed under Homo sapiens, 0.395%; in experiment [7], 6.4%; in experiment [8] it was 18.5%; in experiment [9], -7.27%.
On to `CC(NC(=O)CSCC(=O)Nc1ccccc1)c1ccccc1` (stereo not drawn), for which the Percent Effect in experiment [1] is -1.97%; in experiment [2], 2.63%; in experiment [3], -2%; in experiment [4] it was -3.2%; in the experiment with Trypanosoma cruzi, -0.654%; in [5], 1.08%. Moreover, the Percent Effect in experiment [6] is -0.761%; in the experiment filed under Homo sapiens, -13.7%; in experiment [7], 3.45%; in experiment [8], 3.7%; in [9] it was 8.03%.
`Cc1cnn(CC2CCCN2C(=O)CCc2ccsc2)c1` (stereo not drawn): the Percent Effect in experiment [1] was -4.66%; in [2], 7.79%; in [3], 3.01%; in experiment [4] it was 4.3%; in the experiment with Trypanosoma cruzi, 3.82%; in experiment [5] it was 2.32%. The Percent Effect was 0.242% in experiment [6]; 15.8% in the experiment filed under Homo sapiens; 1.91% in [7]; 7.06% in [8]; -15.5% in [9].
